From PubChem BioAssay (EPA / NIEHS) come the findings set out here.

Active and inactive are the calls of the source. How the source made its calls: active means hit-call score of the fitted dose curve at least 0.9, where 1 is the maximum; inconclusive means response in the unintended direction; inactive means score below 0.9.

The term AC50 denotes the midpoint of the concentration-response curve, whichever way the signal moves.

A short description of this assay: Tanguay_ZF_120hpf_ActivityScore_legacy: (Legacy) Oregon State University Tanguay Lab 120 Hour Post-fertilization zebrafish Assay Score for Activity (AID 2283742).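 On AC50: static exposure from 6 hpf until 120 hpf at 28 °C.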 As to the method:
Tanguay_ZF_120hpf_legacy is a whole embryo, multiplexed endpoint assay using zebrafish larvae exposed for 120 hours post fertilization on a 96-well plate.Tanguay_ZF_120hpf_ActivityScore_legacy is one of one assay component(s) measured or calculated from the Tanguay_ZF_120hpf_legacy assay. It is designed to make measurements of developmental malformations and mortality as detected with brightfield microscopy and combines scoring from 18 other assay components measuring more specific morphologies.Data from the assay component Tanguay_ZF_120hpf_ActivityScore_legacy was analyzed into 1 assay endpoints. This assay endpoint, Tanguay_ZF_120hpf_ActivityScore_legacy, was analyzed in the positive analysis fitting direction relative to DMSO as the negative control and baseline of activity. Using a type of morphology reporter, gain-of-signal activity can be used to understand changes in developmentals as they relate to the whole embryo. To generalize the intended target to other relatable targets, this assay endpoint is annotated to the zebrafish development intended target family, where the subfamily is embryonic morphogenesis and mortality.
Zebrafish husbandry: Tropical 5D wild-type adult zebrafish were housed in at an approximate density of 1000 per 100 gallon tank at the Sinnhuber Aquatic Research Laboratory, Oregon State University, Corvallis, OR. Each tank was kept at standard laboratory conditions of 28C on a 14-h light/10-h dark photoperiod in fish water consisting of reverse osmosis water supplemented with a commercially available salt (Instant Ocean). Spawning funnels were placed into the tanks the night prior, and embryos were collected and staged. To increase bioavailability, the chorion was enzymatically removed using pronase (63.6mg/ml, >/= 3.5U/mg, Sigma-Aldrich: P5147) at 4 hours post fertilization (hpf) using a custom automated dechorionator.Chemical exposures: Six hpf dechorionated embryos were placed 1 embryo per well in a 96-well plate prefilled with 90 ul of EM using automated embryo placement systems (AEPS). Ten microliters of each row of dilution plate 2 was added to 2 exposure plates. The final DMSO concentration used was 0.64% (vol/vol). Thirty-two embryos were also exposed to 5uM trimethyltin chloride (positive control). Plates were sealed to prevent evaporation and foil covered to reduce light exposure and kept in a 28C incubator. Embryos were statically exposed until 120 hpf. At 24 hpf, embryos were assessed for photomotor response using a custom photomotor response analysis tool (PRAT) and for developmental toxicity endpoints (MO24: mortality at 24 hpf, DP: developmental progression, SM: spontaneous movement, and NC: notochord distortion). At 120 hpf, locomotor activity was measured using Viewpoint Zebralab and assessed for 18 endpoints. Zebrafish acquisition and analysis program (ZAAP), a custom program designed to inventory, acquire, and manage zebrafish data, was used to collect developmental endpoints as either present or absent (i.e., binary responses were recorded). If mortality occurred for an embryo (at either 24 or 120 hpf), the non-mortality endpoints were not measured.
With `OCCN(CCO)CCO`, the call was inactive.
Still for that read-out and setting: the result for `O=C(N[C@H]1CN2CCC1CC2)c1ccc2c(c1)OCCO2` reads “inactive”; that for `O=C(O)C1(c2ccc3c(c2)OC[C@H](Cc2ccc(-c4ccccc4)cc2)[C@H]3O)CCCC1`, “inactive”; that for `CC(C)O.CC(C)O.OCCN(CCO)CCO.OCCN(CCO)CCO.[Ti]`, “inactive”.
Turning to `CC(C)(C)c1ccccc1O`, the outcome was inactive.
Regarding `Cc1cc(C)cc(C)c1`, the result was inactive.
Still for that read-out and setting: with `N#Cc1cccnc1` the entry was “inactive”; with `Clc1cccc(Cl)c1`, “inactive”.
On to `Clc1cccc(Cl)c1Cl`, for which the AC50 is 0.00446 µM (active).
With `Oc1cc(Cl)c(Cl)cc1Cl`, the AC50 was 32.1 µM (active).
Regarding `COc1ccccc1N`, the molecule was classed as inactive.
For the molecule `Oc1c(Cl)cc(Cl)cc1Cl`, the AC50 is 19.1 µM (active).
As to `CN(C)C(=S)S`, the AC50 is 0.00103 µM (active).
For the molecule `CCCCCCCCCCCCc1cccc(S(=O)(=O)O)c1`, the result was inactive.
